Measurements: PubChem BioAssay AID1259418 (Broad Institute, 2018)
In all, about 3,400 compounds went through this assay and about 840 (25%) were called active. Inconclusive results (about 11%) are left out. A selection follows. Entries with a potency or affinity are not part of this list. Values without a mark were called inactive.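 How the source made its calls: active means fitted half-maximal concentration of signal decrease at or below twice the sample's top tested concentration; inconclusive means flat curve between -70 and -30 percent, or poor fit; inactive means flat within 30 percent, signal rise, or potency above limit.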

Test: inhibitors of Toxoplasma growth in IFN-γ-primed HeLa – cell-based, ME49Luc, luciferase, 72 h, dose response (AID 1259418)
Conditions: T. gondii ME49Luc in IFN-y HeLa, hits give low values, -100% = high-dose IFN-γ control wells; at 19.5 µM unless noted

Structure (SMILES) | max activity
N#CCSC1=Nc2ccccc2C2=NC(CCC(=O)NCc3ccccc3)C(=O)N12 (stereo unspecified) | 72.9%
CCOc1ccc(-c2nc(CN3CCN(C(=O)Nc4cc(C)ccc4C)CC3)c(C)o2)cc1 | -22.4%
Cc1nc(OCC(=O)Nc2ccccc2Cl)c2ccccc2n1 | 28.8% [at 0.35 µM]
CCc1nc(OCC(=O)Nc2cc(OC)cc(OC)c2)c2ccccc2n1 | 14.7% [at 0.68 µM]
COc1ccc(-c2nc(Cn3nnc(-c4nc(-c5cccnc5)no4)c3C)c(C)o2)cc1 | 6.33% [at 5 µM]
Cc1nc(OCC(=O)Nc2cccc(C)c2C)c2ccccc2n1 | 9.02% [at 0.16 µM]
Cc1ccc(S(=O)(=O)N2CCC[C@@H]2C(=O)NCCc2csc(C)n2)cc1 | 7.86% [at 10 µM]
Cc1nc(CCNC(=O)[C@H]2CCCN2S(=O)(=O)c2ccc(F)cc2)cs1 | 18.1% [at 1.35 µM]
Cc1nc(CCNC(=O)[C@H]2CCCN2S(=O)(=O)c2ccc(C)c(C)c2)cs1 | 15.2% [at 10 µM]
Cc1nc(CCNC(=O)[C@H]2CCCN2S(=O)(=O)c2ccc(Cl)cc2)cs1 | 23.5% [at 0.16 µM]
Cc1c(S(=O)(=O)N2CCC[C@@H]2C(=O)NCCc2csc(-c3ccccc3)n2)cnn1C(F)F | 5.67% [at 2.6 µM]
Cc1nc(CCNC(=O)[C@H]2CCCN2S(=O)(=O)c2ccccc2C)cs1 | 12.4% [at 10 µM]
O=C(NCCc1csc(-c2ccccc2)n1)[C@H]1CCCN1S(=O)(=O)c1cccc(F)c1 | -25.4% [at 1.35 µM]
CCc1ccc(S(=O)(=O)N2CCc3nc(-c4cccc(OC)c4)sc3C2)cc1 | -5.58% [at 5 µM]
Cc1cccc(-n2ncc3c(NC4CCCCCCCCCCC4)ncnc32)c1 | 22.5% [at 10 µM]
CCOC(=O)c1cccc(NC(=O)Nc2ccc(-c3nc(-c4ccccc4)co3)cc2)c1 | 14.5% [at 0.16 µM]
COc1ccccc1-c1nc(Cn2nnc(-c3nc(-c4ccc(F)cc4)no3)c2C)c(C)o1 | 9.82% [at 0.16 µM]
CS(=O)(=O)N1CCO[C@@H]2CN(C(=O)Cc3ccccn3)CC[C@H]2C1 | -7.92% [at 0.3 µM]
COc1ccc(-c2nc(Cn3nnc(-c4nc(-c5ccc(OC(C)C)cc5)no4)c3C)c(C)o2)cc1 | 11.3% [at 0.35 µM]
COc1cccc(NC(=O)Nc2ccc(-c3nc(-c4cccc(Br)c4)co3)cc2)c1 | 13.3%
Cc1ccc(C(=O)Nc2c(C(=O)N3CCCC3)[nH]c3ccc(C)cc23)cc1 | 49.7% [at 10 µM]
CCC(C)NC(=O)Cn1c(=O)c(S(=O)(=O)c2ccccc2)cc2cc(C)ccc21 (stereo unspecified) | -4.98% [at 10 µM]
Cc1cc(C)c(S(=O)(=O)N2CCC[C@@H]2C(=O)NCCc2csc(-c3ccccc3)n2)cc1C | -22.5%

Structure (SMILES) | max activity
O=C(NCCc1csc(-c2ccccc2)n1)[C@H]1CCCN1S(=O)(=O)c1cccc(Cl)c1 | -25.7%
CCc1ccc(S(=O)(=O)N2CCC[C@@H]2C(=O)NCCc2csc(C)n2)cc1 | -9.49% [at 0.35 µM]
CC(C)(C)c1ccc(S(=O)(=O)N2CCC[C@@H]2C(=O)NCCc2csc(-c3ccccc3)n2)cc1 | -14.7% [at 0.16 µM]
Cc1nc(CCNC(=O)[C@H]2CCCN2S(=O)(=O)c2ccc(Cl)s2)cs1 | 12.6% [at 0.16 µM]
Cc1cc(C)cc(C(=O)N2CCC[C@@H]2C(=O)NCCc2csc(-c3ccccc3)n2)c1 | -12.7%
COc1ccc(CNC(=O)Nc2ccc(-c3nc(-c4ccc(C)cc4C)co3)cc2)cc1 | 20.3% [at 1.35 µM]
Cc1oc(-c2ccccc2)nc1CSc1nc2c(c(=O)[nH]1)CN(Cc1ccc(F)cc1)CC2 | 22.6% [at 0.35 µM]
Cc1ccc(-c2coc(-c3ccc(NC(=O)C4CCCCC4)cc3)n2)cc1 | 55.5%
Cc1ccc(-c2coc(-c3ccc(NC(=O)c4cccc(C)c4)cc3)n2)cc1 | 70.3% [at 10 µM]
Cc1ccc(-c2nc(Cn3nnc(-c4nc(-c5ccccc5Br)no4)c3C)c(C)o2)cc1 | -6.98% [at 5 µM]
Cc1ccccc1C(=O)N1CSC[C@@H]1C(=O)NCCc1csc(-c2ccccc2)n1 | -16.3%
COc1ccccc1-c1noc(C2CCCN2C(=O)Cc2c[nH]c3ccccc23)n1 (stereo unspecified) | -7.96% [at 0.35 µM]
COc1ccccc1-c1noc(C2CCCN2C(=O)c2ccc3cc[nH]c3c2)n1 (stereo unspecified) | 14.5% [at 10 µM]
CCn1nccc1C(=O)Nc1ccc2c(c1)CCC(=O)N2C | 24.4%
COC[C@@H]1CN(CC2CC2)C[C@@]12CCN(CCc1ccccc1)C2 | -8.78% [at 2.6 µM]
CCOC(=O)CSc1nc(NCc2ccc(Cl)cc2)c2ccccc2n1 | 29.6%
CCOC(=O)C1CCN(c2nc(-c3ccc(Cl)cc3)nc3ccccc23)CC1 | 17% [at 0.35 µM]
O=C(Cn1c(=O)c(S(=O)(=O)c2ccccc2)cc2ccccc21)NCc1ccccc1 | -8.55% [at 2.6 µM]
c1ccc(-c2ccc([C@H]3[C@H]4CNC[C@@H]3N4Cc3cc(-c4ccccc4)on3)cc2)cc1 | 49.3% [at 10 µM]
O=C(NC1CCCC1)N1[C@@H]2CNC[C@H]1C2c1ccc(-c2cccnc2)cc1 (stereo partly specified) | 19.4%
Cc1ccc2c(c1)cc(S(=O)(=O)c1ccccc1)c(=O)n2CC(=O)NC(C)C | -9.24% [at 0.16 µM]
O=C(Nc1ccc(-c2nc(-c3cccc(Br)c3)co2)cc1)Nc1ccccc1F | 6.98%
COc1ccccc1-c1nc(Cn2nnc(-c3nc(-c4cccnc4)no3)c2C)c(C)o1 | 10.3% [at 0.16 µM]
